Most compounds without a hit are left out; they make up all but 9% or so of the library.
BAZ2B block: inhibitors of human BAZ2B bromodomain; Q9UIF8; AlphaScreen BAZ2B-H3K14Ac peptide displacement; Potency, µM (top dose mostly 114 µM), for the others: top-dose activity change, negative = inhibition, usual class: inhibitors; 360,000 tested, 4.4% active; AID 504333; note: % is set by controls: 0 for no effect and ±100 for the full control effect; nearly all actives have a fitted effect of over 60% in size
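BAZ2B 50 nM plus b-H3(5-23)K14Ac 50 nM, PBS pH 7.4/0.01% Tween-20, 30 min RT; compound added (max 110 uM), 30 min RT; streptavidin donor/Ni-chelate acceptor beads 10 ug/mL final, 20 min dark; AlphaScreen read.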
12-LOX inh: ALOX12 (human) lipoxygenase inhibition | purified 12hLO, xylenol orange hydroperoxide absorbance | Potency, µM (series often up to 108 µM), without a hit: at the top dose activity change, negative = inhibition, actives largely listed as inhibitors | AID 1671190 | 580,000 tested, 1.1% active; note: % is set by controls: 0 for no effect and ±100 for the full control effect
Target sequence (P18054 whole entry, looked up): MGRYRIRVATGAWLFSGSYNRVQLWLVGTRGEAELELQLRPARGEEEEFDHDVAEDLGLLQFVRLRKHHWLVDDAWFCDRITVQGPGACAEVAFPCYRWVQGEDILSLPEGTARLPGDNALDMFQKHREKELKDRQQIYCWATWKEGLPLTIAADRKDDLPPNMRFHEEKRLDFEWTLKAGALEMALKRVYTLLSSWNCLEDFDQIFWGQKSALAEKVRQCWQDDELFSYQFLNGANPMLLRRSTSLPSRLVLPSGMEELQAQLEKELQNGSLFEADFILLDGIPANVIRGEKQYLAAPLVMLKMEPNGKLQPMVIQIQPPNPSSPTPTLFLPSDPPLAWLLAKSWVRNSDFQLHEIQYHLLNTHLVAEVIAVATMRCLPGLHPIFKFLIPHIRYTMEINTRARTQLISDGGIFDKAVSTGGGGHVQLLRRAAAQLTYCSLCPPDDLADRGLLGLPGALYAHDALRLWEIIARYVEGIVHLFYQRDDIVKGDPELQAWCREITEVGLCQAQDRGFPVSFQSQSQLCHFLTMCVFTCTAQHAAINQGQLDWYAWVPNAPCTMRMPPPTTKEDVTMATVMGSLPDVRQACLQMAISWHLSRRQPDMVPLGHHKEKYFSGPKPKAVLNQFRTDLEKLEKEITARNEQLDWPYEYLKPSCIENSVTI
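Hydroperoxide product was detected by ferrous iron/xylenol orange as the 573 to 405 nm absorbance ratio. Arachidonic acid at 40 uM (final) was turned over for 30 min at room temperature by 150 nM human 12hLO, pH 7.0 Hepes buffer, after 15 min compound preincubation.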
HP1b binding inh: blocks HP1-beta chromodomain binding to methylated histone tails | P83916 | AlphaScreen HP1-beta / biotin-H3K9me3 peptide binding | Potency, µM (series often up to 114 µM), for the others: top-dose activity change, negative = inhibition, usual class: inhibitors | 390,000 tested, 0.56% active | AID 540317; note: nearly all actives have a fitted effect of over 70% in size
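AlphaScreen: HP1-beta (50 nM) preformed 30 min with biotin-H3(1-18)K9me3 peptide (50 nM) in PBS pH 7.4, 0.01% Tween-20. Compound added for 30 min at RT, then streptavidin donor/nickel chelate acceptor beads (10 ug/mL) for 30 min.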
PLK1 PBD block: blocks phosphopeptide binding to human PLK1 polo-box domain | P53350 | Plk1 PBD binding of FITC phosphopeptide, fluorescence polarization | Potency, µM, without a hit: max response, negative = inhibition, usual class: inhibitors | 360,000 tested, 2.8% active | AID 720504; note: series mostly up to about 57 µM; % is set by controls: 0 for no effect and ±100 for the full control effect; nearly all actives have a fitted effect of over 65% in size
G9a block: G9a (human) methyltransferase inhibition; AID 504332; 350,000 tested, 8.8% active; G9a H3K9 monomethylation, AlphaScreen, 2 h; Potency, µM (doses to about 102 µM), without a hit: at the highest dose activity, negative = inhibition, actives largely listed as inhibitors; Q96KQ7; note: % is set by controls: 0 for no effect and ±100 for the full control effect; nearly all actives have a fitted effect of over 75% in size
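Step 1: enzyme (final 20 nM) with compound, 15 min RT. Step 2: substrate peptide 500 nM and SAM 20 uM, 2 h RT. Step 3: anti-H3K9me1 antibody and AlphaScreen beads, 10 min, then plate read.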
JMJD2A Tudor: blocks the human JMJD2A Tudor domain; O75164; AlphaScreen JMJD2A-Tudor / H3K4me3 peptide binding; Potency, µM (doses to about 114 µM), for the others: at the highest dose activity change, negative = inhibition, hits mostly inhibitors; 390,000 tested, 4.4% active; note: % is set by controls: 0 for no effect and ±100 for the full control effect; nearly all actives have a fitted effect of over 50% in size
Starred values were filed as active, the others as inactive; ? = inconclusive; · = no result shown; [ ] = dose if it differs, or a comment. Calls come from the whole dose curve; as a rule, active = well fitted curve in the direction sought with a large enough effect; inconclusive = small, poorly fitted or top-dose-only effect, or another doubt; inactive = no such curve, though single readings can be large; an effect the other way counts as inactive or inconclusive. Potency is the fitted concentration of half-maximal effect.

SMILES	BAZ2B block	12-LOX inh	HP1b binding inh	PLK1 PBD block	G9a block	JMJD2A Tudor
CN(C(=S)Nc1ccc(SC(F)F)cc1)c1ccc(O)cc1	?	?	71µM*	?	1.4µM*	?
O=C(Nc1ccccc1)O[C@@H]1CO[C@H]2[C@@H]1OC[C@@H]2NC(=O)C1CCCCC1	·	-19%[176 µM]	·	·	·	·
O=Cc1ccccc1-n1cccn1	0%	40%	22%	-1%	1%	-3%
O=C(CSc1nc2ccccc2c(=O)[nH]1)Nc1ccc(N2CCOCC2)cc1	-1%	-3%	25%	-3%	88%	-6%
CCn1c(SCC(=O)N2CCCC(C)C2)nnc1-c1ccco1 (stereo unspecified)	5%	-12%	-6%	-8%	69%	-18%
CCN(CC)CCn1c(=S)[nH]c2ccc(Cl)cc2c1=O	-28%	4%	19%	-28%	32µM*	-27%
COc1cc(NS(=O)(=O)c2ccc(N/C=C\C(=O)c3ccc(C)cc3)cc2)nc(OC)n1	·	?	-6%	3.4µM*	·	?
COc1ccccc1/C=N/NC(=O)NC12CC3CC(CC(C3)C1)C2	-5%	7%	47%	-12%	23%[2.33 µM]	-24%
CCOC(=O)C(Sc1nn(C)c(=S)s1)C(C)=O (stereo unspecified)	-35%	?	43%	-8%	18µM*	-11%
COc1cc(CN(CC2CCCO2)C(=O)c2cccs2)cc(OC)c1OC (stereo unspecified)	-5%	17%	26%	-12%	·	-8%
C=CCn1c(CNC(=O)c2cccs2)n[nH]c1=S	22%	0%	15%	-8%	25µM*	?
NS(=O)(=O)c1ccc(NCc2ccccc2OCc2ccccc2F)cc1	-35%	?	18%	-6%	-1%	?
COc1cc(C2C(C(C)=O)=C(O)C(=O)N2CCN(C)C)ccc1O (stereo unspecified)	1%	?	23%	-8%	16%[59 µM]	-3%
CC(CCC(=O)O)(NC(=O)Cc1ccccc1)C(=O)O (stereo unspecified)	·	-10%	·	·	·	·
CCOC(=O)/C(=C/c1ccc(OC(=O)c2ccncc2)cc1)C(C)=O	2%	-5%	24%	?	22µM*	-10%
CN(C)/C=N/c1nc2nccc(-c3ccccc3)n2n1	5%	4%	-8%	27µM*	18%	-5%[11.4 µM]
CCOC(=O)c1c(N)sc2c1CCN(Cc1ccccc1)C2	·	42%	·	·	10µM*	·
CCN(CC)c1ccc(CN(C(=O)Cc2coc3ccc(C)cc23)C2CCS(=O)(=O)C2)cc1 (stereo unspecified)	10µM*	-19%	-16%	·	10µM*	?
COc1ccc(-c2cc(C(F)(F)F)c3c(=O)n(-c4ccccc4)[nH]c3n2)cc1	?	·	-38%	-23%	13µM*	56µM*
Cc1cc(=O)[nH]c(N/N=C/c2ccc(Cl)c([N+](=O)[O-])c2)n1	-8%	-1%	48%	-5%	·	-17%
COc1ccc(OC)c(NC(=O)COc2ccc(S(=O)(=O)N3CCCC3)cc2)c1	-16%	-8%	15%	-11%	40µM*	-17%
